In ChEMBL document CHEMBL3988442, “University of Dundee, Small-Polar-MMV Screening Library” (2021):
For some assays here: Entries with a potency or affinity are not part of this list.

Key:
Design in all cases: scale not given: direction of the effect not stated beside the values
[1] = target: Protein translocase subunit SecA (Escherichia coli (strain K12)) (UniProt P10408); experiment: Assay to Identify E. coli SecA ATPase Inhibitors; type: functional; settings: 30 µM
[2] = target: T1, Ubiquitin-activating enzyme e1, putative (Leishmania donovani (strain BPK282A1)) (UniProt E9BSI1); experiment: Leishmania donovani Ubiquitin Activating Enzyme (LdE1); type: functional; settings: 30 µM
T1 sequence (whole entry): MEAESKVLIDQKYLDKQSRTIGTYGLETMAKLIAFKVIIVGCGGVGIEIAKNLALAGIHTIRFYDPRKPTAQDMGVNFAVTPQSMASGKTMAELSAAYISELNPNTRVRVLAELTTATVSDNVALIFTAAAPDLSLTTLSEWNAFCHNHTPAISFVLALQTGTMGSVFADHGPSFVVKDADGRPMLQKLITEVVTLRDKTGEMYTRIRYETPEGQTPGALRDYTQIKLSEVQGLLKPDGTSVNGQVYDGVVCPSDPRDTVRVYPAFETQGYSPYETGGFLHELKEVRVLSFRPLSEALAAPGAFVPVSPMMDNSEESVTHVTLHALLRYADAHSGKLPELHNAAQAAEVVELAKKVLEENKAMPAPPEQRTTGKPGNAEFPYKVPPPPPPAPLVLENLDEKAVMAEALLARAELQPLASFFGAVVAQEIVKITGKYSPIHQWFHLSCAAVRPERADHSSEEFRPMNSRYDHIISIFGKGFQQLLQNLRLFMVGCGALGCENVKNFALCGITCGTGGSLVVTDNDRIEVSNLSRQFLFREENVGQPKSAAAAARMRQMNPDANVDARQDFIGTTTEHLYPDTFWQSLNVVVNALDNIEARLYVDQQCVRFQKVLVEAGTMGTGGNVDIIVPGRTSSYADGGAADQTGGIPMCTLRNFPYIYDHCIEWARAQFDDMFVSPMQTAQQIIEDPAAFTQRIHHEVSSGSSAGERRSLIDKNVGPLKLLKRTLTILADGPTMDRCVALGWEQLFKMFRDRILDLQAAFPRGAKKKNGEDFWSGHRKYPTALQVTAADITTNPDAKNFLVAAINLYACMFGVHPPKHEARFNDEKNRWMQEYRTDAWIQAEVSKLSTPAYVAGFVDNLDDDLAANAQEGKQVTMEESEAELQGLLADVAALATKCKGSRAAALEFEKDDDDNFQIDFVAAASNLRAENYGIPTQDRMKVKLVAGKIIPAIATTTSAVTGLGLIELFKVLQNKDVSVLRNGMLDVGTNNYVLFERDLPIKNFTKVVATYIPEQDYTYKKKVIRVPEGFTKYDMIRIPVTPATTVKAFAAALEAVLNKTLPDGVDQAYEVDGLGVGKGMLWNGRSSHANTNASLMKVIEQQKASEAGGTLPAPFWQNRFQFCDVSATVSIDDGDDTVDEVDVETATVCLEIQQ

[3] = target: AMP-activated protein kinase, AMPK (Homo sapiens) (UniProt P54646+O43741+P54619+Q9UGJ0+Q9Y478+Q13131+Q9UGI9); experiment: AMP-dependent Kinase enzyme assay. An in vitro enzyme assay that detects ADP turnover that is directly proportional to AMPK activity. This uses naive AMPK that is activated during the assay with MK-8722; type: functional; settings: 30 µM
[4] = target: Sialic acid-binding Ig-like lectin 9 (Homo sapiens) (UniProt Q9Y336); experiment: Hs-Siglec9 ALPHAscreen SOP 20170721; settings: 10 µM
Sequence of Sialic acid-binding Ig-like lectin 9 (Homo sapiens) (Q9Y336 whole entry): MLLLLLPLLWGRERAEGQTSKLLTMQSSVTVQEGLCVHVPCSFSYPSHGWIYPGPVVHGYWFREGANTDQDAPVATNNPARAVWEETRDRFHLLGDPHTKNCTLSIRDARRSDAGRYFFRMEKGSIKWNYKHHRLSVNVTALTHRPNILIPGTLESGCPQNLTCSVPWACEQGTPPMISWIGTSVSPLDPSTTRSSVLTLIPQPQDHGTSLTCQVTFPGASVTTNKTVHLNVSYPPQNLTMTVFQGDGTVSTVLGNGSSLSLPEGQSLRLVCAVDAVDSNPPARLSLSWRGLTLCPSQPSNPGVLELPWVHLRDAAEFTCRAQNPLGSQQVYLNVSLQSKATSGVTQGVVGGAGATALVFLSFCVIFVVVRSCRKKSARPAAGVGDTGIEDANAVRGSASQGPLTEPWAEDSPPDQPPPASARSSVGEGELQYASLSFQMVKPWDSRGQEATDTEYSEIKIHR

Trypanosoma cruzi = experiment: Trypanosoma cruzi phosphomannomutase and mannose-1-phosphate guanylyltransferase assay; type: functional; settings: 10 µM
[5] = target: T2, Arginase-2, mitochondrial (Homo sapiens) (UniProt P78540); experiment: in vitro enzyme assay to detect the production of urea directly proportional to the activity of Arginase II; type: functional; settings: 33.3 µM; further: in the data most compounds retested in dose-response had high values
T2 sequence (whole entry): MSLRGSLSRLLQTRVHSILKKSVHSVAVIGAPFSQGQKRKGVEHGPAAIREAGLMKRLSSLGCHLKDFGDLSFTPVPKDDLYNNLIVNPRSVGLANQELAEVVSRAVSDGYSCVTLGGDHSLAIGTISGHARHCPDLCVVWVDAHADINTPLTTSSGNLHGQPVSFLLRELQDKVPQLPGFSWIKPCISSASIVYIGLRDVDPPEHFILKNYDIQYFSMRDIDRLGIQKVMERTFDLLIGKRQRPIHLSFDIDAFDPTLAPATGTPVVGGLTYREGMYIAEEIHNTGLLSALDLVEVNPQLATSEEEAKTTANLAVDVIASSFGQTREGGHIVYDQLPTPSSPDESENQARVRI

[6] = target: T3, Proteasome subunit beta (Trypanosoma cruzi) (UniProt O96673); experiment: Trypanosoma cruzi proteasome chymotrypsin-like activity (TcProtChymo) assay.; further: in the data most compounds retested in dose-response had high values; type: functional; settings: 9.37 µM
T3 sequence (whole entry): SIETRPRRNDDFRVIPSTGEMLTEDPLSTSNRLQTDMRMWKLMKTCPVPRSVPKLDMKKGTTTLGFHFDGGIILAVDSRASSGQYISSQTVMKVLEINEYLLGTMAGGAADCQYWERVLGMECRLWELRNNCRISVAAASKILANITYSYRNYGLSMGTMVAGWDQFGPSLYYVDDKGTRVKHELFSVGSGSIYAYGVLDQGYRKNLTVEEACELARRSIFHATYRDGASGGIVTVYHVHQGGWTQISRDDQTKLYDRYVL

Homo sapiens = organism: Homo sapiens; experiment: To identify inhibition of the IFN signalling (Jak-Stat) pathway via expression of an eGFP reporter gene under the control of an IFN-stimulated response element (ISRE) containing MxA promoter.; type: functional; settings: 30 µM
[7] = target: T4, Tyrosyl-tRNA synthetase, putative (Trypanosoma cruzi (strain CL Brener)) (UniProt Q4DSP6); experiment: Trypanosoma cruzi tyrosyl tRNA synthetase (TcYRS) _High Tyrosine SOP; type: functional; settings: 30 µM; further: in the data most compounds retested in dose-response had high values
T4 sequence (whole entry): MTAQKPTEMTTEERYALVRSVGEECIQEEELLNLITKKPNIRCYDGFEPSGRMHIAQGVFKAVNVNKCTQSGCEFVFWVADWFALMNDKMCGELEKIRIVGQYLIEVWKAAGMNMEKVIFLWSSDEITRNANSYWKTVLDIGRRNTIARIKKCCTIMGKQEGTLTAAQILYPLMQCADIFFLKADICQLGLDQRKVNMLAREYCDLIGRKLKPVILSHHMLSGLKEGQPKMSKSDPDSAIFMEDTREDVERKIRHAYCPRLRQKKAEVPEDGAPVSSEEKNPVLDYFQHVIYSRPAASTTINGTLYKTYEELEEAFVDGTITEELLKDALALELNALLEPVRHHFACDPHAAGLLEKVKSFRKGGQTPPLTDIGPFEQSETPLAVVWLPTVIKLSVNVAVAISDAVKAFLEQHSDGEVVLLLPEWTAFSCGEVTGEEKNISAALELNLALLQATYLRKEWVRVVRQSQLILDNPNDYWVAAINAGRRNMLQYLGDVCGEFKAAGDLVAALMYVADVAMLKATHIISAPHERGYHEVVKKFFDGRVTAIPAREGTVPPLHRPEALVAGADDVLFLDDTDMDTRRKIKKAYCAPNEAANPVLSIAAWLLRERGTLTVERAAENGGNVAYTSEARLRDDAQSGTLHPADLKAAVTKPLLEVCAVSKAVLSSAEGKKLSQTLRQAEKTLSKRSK

[8] = target: T4, Tyrosyl-tRNA synthetase, putative (Trypanosoma cruzi (strain CL Brener)); experiment: Trypanosoma cruzi tyrosyl tRNA synthetase (TcYRS) SOP; type: functional; settings: 30 µM
[9] = target: Chromo domain-containing protein 1 (Saccharomyces cerevisiae (strain ATCC 204508 / S288c) (Baker's yeast)) (UniProt P32657); experiment: ScCHD-1 Enzyme Inhibition Assay; type: functional; settings: 30 µM; further: in the data most compounds retested in dose-response had high values
Sequence of Chromo domain-containing protein 1 (Saccharomyces cerevisiae (strain ATCC 204508 / S288c) (Baker's yeast)) (P32657 whole entry, the tested form may be a part): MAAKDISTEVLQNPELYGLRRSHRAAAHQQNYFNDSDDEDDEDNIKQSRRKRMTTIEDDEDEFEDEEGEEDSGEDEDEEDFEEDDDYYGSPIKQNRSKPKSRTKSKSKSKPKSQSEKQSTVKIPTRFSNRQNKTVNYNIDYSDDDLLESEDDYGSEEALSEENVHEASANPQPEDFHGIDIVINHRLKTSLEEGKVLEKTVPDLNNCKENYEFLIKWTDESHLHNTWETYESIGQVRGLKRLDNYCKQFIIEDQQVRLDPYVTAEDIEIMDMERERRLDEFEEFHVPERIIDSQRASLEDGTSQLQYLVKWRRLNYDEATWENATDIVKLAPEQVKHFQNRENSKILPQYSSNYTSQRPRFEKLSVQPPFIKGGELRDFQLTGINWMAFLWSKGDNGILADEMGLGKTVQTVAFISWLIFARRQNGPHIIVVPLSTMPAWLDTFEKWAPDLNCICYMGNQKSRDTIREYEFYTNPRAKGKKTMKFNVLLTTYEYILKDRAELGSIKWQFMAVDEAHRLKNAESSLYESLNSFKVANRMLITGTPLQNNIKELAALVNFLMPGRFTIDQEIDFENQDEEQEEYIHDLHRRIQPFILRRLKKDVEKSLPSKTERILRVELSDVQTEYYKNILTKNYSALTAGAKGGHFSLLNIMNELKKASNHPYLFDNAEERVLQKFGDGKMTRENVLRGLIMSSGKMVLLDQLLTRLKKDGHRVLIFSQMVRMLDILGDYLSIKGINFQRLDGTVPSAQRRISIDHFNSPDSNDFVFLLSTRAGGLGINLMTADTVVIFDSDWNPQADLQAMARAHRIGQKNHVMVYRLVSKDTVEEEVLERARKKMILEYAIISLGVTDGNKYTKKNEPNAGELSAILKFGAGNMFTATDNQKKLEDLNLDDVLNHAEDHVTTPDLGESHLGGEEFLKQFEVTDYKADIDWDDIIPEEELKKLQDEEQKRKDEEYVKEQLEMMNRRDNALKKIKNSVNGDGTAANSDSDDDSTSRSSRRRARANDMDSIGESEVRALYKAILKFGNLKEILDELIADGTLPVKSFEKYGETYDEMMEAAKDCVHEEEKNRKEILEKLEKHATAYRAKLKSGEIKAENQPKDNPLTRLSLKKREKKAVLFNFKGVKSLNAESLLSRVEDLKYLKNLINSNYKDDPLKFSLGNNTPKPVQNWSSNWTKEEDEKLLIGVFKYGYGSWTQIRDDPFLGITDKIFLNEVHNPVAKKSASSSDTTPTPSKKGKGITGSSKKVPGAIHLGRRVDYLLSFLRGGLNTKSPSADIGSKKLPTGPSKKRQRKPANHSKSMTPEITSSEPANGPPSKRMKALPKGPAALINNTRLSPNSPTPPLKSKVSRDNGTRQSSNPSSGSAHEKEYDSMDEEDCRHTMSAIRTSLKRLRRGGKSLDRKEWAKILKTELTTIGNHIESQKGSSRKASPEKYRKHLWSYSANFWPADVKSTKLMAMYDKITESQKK

Sequence of Protein translocase subunit SecA (Escherichia coli (strain K12)) (P10408 whole entry): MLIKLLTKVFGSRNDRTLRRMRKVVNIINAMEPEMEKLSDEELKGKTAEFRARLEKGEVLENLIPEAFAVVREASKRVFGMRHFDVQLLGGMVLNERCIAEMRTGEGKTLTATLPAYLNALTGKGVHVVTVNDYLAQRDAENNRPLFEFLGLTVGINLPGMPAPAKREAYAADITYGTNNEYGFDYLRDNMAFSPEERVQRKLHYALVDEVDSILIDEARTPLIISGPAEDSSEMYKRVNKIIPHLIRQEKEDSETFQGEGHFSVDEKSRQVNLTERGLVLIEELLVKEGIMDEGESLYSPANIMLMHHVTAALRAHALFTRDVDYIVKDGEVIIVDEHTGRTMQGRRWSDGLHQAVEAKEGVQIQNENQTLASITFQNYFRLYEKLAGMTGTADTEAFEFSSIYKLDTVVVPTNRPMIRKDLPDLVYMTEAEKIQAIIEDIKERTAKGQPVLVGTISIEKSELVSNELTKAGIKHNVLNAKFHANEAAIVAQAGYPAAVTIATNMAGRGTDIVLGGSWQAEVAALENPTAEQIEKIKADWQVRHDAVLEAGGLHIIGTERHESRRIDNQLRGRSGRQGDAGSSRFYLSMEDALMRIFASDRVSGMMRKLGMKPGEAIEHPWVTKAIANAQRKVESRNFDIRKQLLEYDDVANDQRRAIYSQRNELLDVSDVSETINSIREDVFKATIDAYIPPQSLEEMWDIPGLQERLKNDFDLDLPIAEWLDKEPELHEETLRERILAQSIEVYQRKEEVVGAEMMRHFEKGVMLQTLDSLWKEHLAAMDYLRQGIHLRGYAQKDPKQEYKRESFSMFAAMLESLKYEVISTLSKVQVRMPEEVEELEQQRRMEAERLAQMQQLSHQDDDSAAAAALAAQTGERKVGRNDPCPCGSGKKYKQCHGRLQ

Row | SMILES | Percent Effect [1] | Percent Effect [2] | Percent Effect [3] | Percent Effect [4] | Percent Effect (Trypanosoma cruzi) | Percent Effect [5] | Percent Effect [6] | Percent Effect (Homo sapiens) | Percent Effect [7] | Percent Effect [8] | Percent Effect [9]
1 | CC(C)c1noc(C(C)N2CCN(Cc3ccsc3)CC2)n1 (configuration not stated) | -4.95% | 7.89% | -4.06% | -4.87% | -3.46% | 3.6% | -2.45% | -18.3% | 4.43% | 3.7% | 4.12%
2 | COCCN1C(=O)C[C@H]2[C@H]1CCN2Cc1cccc(C#N)c1 | -2.88% | 2.67% | 7.27% | -1.09% | -2.95% | 3.03% | 5.9% | 6.32% | 1.06% | 1.28% | 1.66%
3 | O=C(NCc1csc(Br)c1)c1ccc(=O)[nH]n1 | -0.0216% | 6.33% | 0.358% | -1.84% | -3.18% | 4.95% | 6.86% | 13.1% | 4.17% | -10.1% | -8.89%
4 | O=C1CC(c2cccnc2)C2(CCN(S(=O)(=O)C3CC3)CC2)N1 (configuration not stated) | -5.32% | 8.11% | 1.06% | -2.02% | 3.42% | -4.78% | 15.3% | -9.26% | 4.32% | 12.8% | 2.44%
5 | CCNC(=O)NC(=O)CSC(C)c1c(F)cccc1F (configuration not stated) | -5.95% | 2.67% | 1.21% | -3.31% | -5.55% | -4.17% | 22.3% | 10.5% | 0.546% | -1.24% | -6.68%
6 | CCOc1cccc(CNc2ccccc2C(=O)OC)c1O | 2.18% | 6.67% | -9.62% | -4.44% | -4.32% | -10.7% | 19% | 21.5% | 3.17% | 7.69% | -13.3%
7 | Cc1ccc(-c2cc(N)c(=O)n(CC(=O)NCC3CC3)n2)s1 | -3.74% | 6.76% | 19.9% | 2.48% | -0.395% | -5.8% | 9.2% | 11.4% | 1.07% | 9.09% | -14.1%
8 | COc1cccc(Cc2nnc(SC3CCOC3=O)o2)c1 (configuration not stated) | -4.53% | -2.67% | -9.71% | 15.1% | 2.04% | 0.521% | 5.41% | 5.46% | -4.92% | 8.64% | -2.72%
9 | Cc1ccc(C(=O)N2CCC3(CCC(=O)N(CC(N)=O)C3)CC2)c(O)c1 | 1.03% | 4.17% | -0.266% | -3.34% | -2.82% | -2.65% | 14.2% | -6.14% | 3.16% | 5.13% | -3%
10 | Fc1cccc(CN2CCC(c3n[nH]c4ncccc34)CC2)c1F | -3.7% | 9.46% | 25.8% | 6.41% | 7.71% | -1.16% | 18.2% | 18.6% | 3.23% | 14.3% | -10.6%
11 | CN1CCCc2cc(NC(=O)N3CCOC(C(N)=O)C3)ccc21 (configuration not stated) | 4.12% | 21.9% | 34.2% | 5.33% | 5.75% | -1.2% | 10.5% | 14.3% | 8.33% | 21% | -3.37%
12 | COC(=O)C(c1cc(F)ccc1F)N(C)C(=O)c1cccnc1O (configuration not stated) | -4.02% | 6.33% | 7.36% | -2.25% | -1.33% | 0.645% | 10.3% | -7.9% | 1.04% | 12.7% | -12.9%
13 | O=C(NCCC(=O)N1CCCC1)c1nn(-c2ccccc2F)cc1O | -10.5% | 10.8% | -8.26% | 24.5% | 8.82% | -0.554% | 8.08% | 17.9% | 5.94% | 15.8% | -11.4%
14 | CC(C)S(=O)(=O)NCC1CCCN(C(=O)c2ccc3c(c2)OCCO3)C1 (configuration not stated) | -6.68% | 5.48% | 3.11% | -9.4% | 0.196% | 0% | 7.81% | 5.65% | -1.07% | 5% | -3.79%
15 | CS(=O)(=O)NCCCN1CCCC1Cc1ccccc1 (configuration not stated) | -4.3% | 0% | -5.49% | 11.9% | 3.49% | -3.42% | 9.09% | 13% | 5.42% | 16.5% | -3.37%
16 | N#Cc1ccnc(N2CCN(Cc3cccc(F)c3)CC2)c1 | -3.54% | 18.9% | -3.8% | 19.9% | 4.2% | 3.23% | 9.01% | 4.37% | 4.3% | 16.1% | -8.71%
17 | CCN1CCCn2c(nc(CNC(=O)c3ccsc3)cc2=O)C1 | -4.67% | 13.5% | 7.54% | 3.9% | -0.0978% | 9.24% | 13.1% | -1.85% | 3.24% | 17.9% | -0.449%
18 | CCn1ncnc1C(C)NC(=O)C1CCN(C(=O)COC)CC1 (configuration not stated) | -7.01% | 8.11% | -1.09% | 0.673% | -0.489% | 4.22% | 9.19% | 1.26% | 10.8% | 18.5% | -2.43%
19 | NC(=O)CSCCC(=O)N1CCCC1c1ccsc1 (configuration not stated) | -2.98% | 1.39% | -4.14% | 8.9% | 4.76% | 19% | 4.74% | 13.9% | 3.16% | 7.69% | -1.44%
20 | Cc1nc(CN2CCCC2c2c(C)nn(C)c2Cl)no1 (configuration not stated) | -2.73% | 5.26% | -8.02% | -3% | -2.33% | -3.24% | -9.22% | -11.3% | 3.45% | -1.24% | 6.8%
21 | O=C(NCc1nnc2n1CCCC2)N1CCc2ccccc2C1 | -3.86% | 11.4% | -3.15% | 2.59% | -4% | 4.09% | 4.63% | 4.93% | 1.04% | 12.7% | -7.99%
22 | O=C(Cn1ccc2c(Cl)cccc21)N[C@@H](C(=O)O)c1ccccc1 | -1.64% | 4% | 6.31% | 0.703% | -4.71% | -7.57% | 19.8% | -11.3% | -7.41% | -2.56% | -4.5%
